Bioassay records from PubChem BioAssay.
ABCB6 inh 2: inhibitors of human ABC transporter ABCB6; K562-ABCB6 porphyrin accumulation, flow cytometry, 1 h; active compounds read low; Q9NP58; fluorescence ratio to DMSO, % at 10 µM; 360,000 tested, 0.19% active;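 active = fluorescence ratio to DMSO below 75%, the collection mean minus 3 SD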;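 note: signal is porphyrin accumulated inside mitochondria; lower ratio means ABCB6 inhibition with less porphyrin fluorescence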
MEKK2mut PB1 HTS: signal of MEK5 binding to mutant human MEKK2 PB1 domain; bead flow cytometry, Alexa488-MEK5 binding to MEKK2 mutant; percent response, % at 10 µM; 290,000 tested, 0.35% active; AID 1530; in the data active = percent response above about 24%, passing the limit was not always enough
CRFBP-R2 block: blocks CRF-induced signaling of the CRF-BP/CRF-R2 complex; HEK293 CRF-R2/CRF-BP, CRF-induced calcium fluorescence; inhibition, % at 11.8 µM; 350,000 tested, 0.59% active; AID 588475;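 active = inhibition of the ligand-induced calcium signal above about 50% at the single tested concentration, limit read from the data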
MEKK3 PB1 HTS: raises or lowers MEK5 binding to the human MEKK3 PB1 domain | binding response (% of control), % at 10 µM | Q99759 | 290,000 tested, 1.4% active | bead-based flow cytometry, Alexa488-MEK5 binding to MEKK3; actives lie on both sides; 0 = blocked by unlabeled MEK5, 100 = vehicle | AID 1529;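 active = binding response more than 3 SD above or below the average of its plate-row segment, actives on both sides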;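 note: Alexa488 bead fluorescence after subtracting the streptavidin-only scavenger bead signal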
MEKK2 WT-MEK5: raises or lowers MEK5 binding to wildtype human MEKK2 PB1 domain | AID 1531 | Q9Y2U5 | 290,000 tested, 1.1% active | binding response (% of control), % at 10 µM | bead flow cytometry, Alexa488-MEK5 binding to MEKK2 WT; actives lie on both sides; in the data active = binding response below about 67% or above about 130%
CRFBP-R2 agonist: agonists of human CRF-binding protein/CRF-R2 receptor complex; HEK293 CRF-R2/CRF-BP, calcium dye fluorescence (FLIPR); percent of saturating CRF peptide response; activation, % at 13.2 µM; 350,000 tested, 0.46% active; AID 588473;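 active = activation of at least 50%, plus an integration ratio under a set limit after plate pattern correction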
MEKK2wt confirm: raises or lowers MEK5 binding to wildtype human MEKK2, retest; shares compounds with MEKK3 PB1 HTS; bead flow cytometry, Alexa488-MEK5 binding to MEKK2 WT; actives lie on both sides; binding response (% of control), % at 10 µM; 5,900 tested, 2.4% active; AID 1892; in the data active = binding response below about 16% or above about 210%; inactive = in between
MEKK2mut-MEK5: signal of MEK5 binding to mutant human MEKK2, retest | shares compounds with MEKK3 PB1 HTS | AID 1893 | 5,900 tested, 2% active | bead flow cytometry, Alexa488-MEK5 binding to MEKK2 mutant | percent response, % at 10 µM; in the data active = percent response mostly above about 71%, no sharp cut-off; inactive = mostly below about 38%;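 note: higher means compound restores mutant binding toward wildtype level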
MEKK3-MEK5 inh: MEKK3-MEK5 PB1 inhibition, single concentration confirmation | shares compounds with MEKK3 PB1 HTS | bead flow cytometry, Alexa488-MEK5 binding to MEKK3; active compounds read low | binding response (% of control), % at 10 µM | 5,900 tested, 1.8% active;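 active = binding response below 72% of control, or above a set upper limit, though filed actives all read lower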;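 note: lower values mean stronger disruption of MEK5 binding to MEKK3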
Numbers stand for hits; . = inactive; / = no result shown; [ ] = another dose, or the depositor's remark. Rows were chosen to be rich in hits. Some 2.9% of all compounds tested hit in one or more screens of this group.

SMILES	ABCB6 inh 2	MEKK2mut PB1 HTS	CRFBP-R2 block	MEKK3 PB1 HTS	MEKK2 WT-MEK5	CRFBP-R2 agonist	MEKK2wt confirm	MEKK2mut-MEK5	MEKK3-MEK5 inh
COc1ccc(N2CCN(c3cc(C)c4cccc(C)c4n3)CC2)cc1	.	.	.	67[inhibitor]	.	.	.	.	.
CCc1c(C)nc2ncnn2c1N1CCC(C(=O)NCc2cccs2)CC1	.	.	.	3.0[inhibitor]	6.0[inhibitor]	.	.	.	.
COC(=O)c1cc(OC)c(OC)cc1NC(=S)N1CCN(c2ccccc2)CC1	.	.	.	1.0[inhibitor]	2.0[inhibitor]	.	.	.	.
O=c1oc2ccc3ccccc3c2c2c1SC(C(F)(F)F)C2 (stereo not given)	.	.	.	124	.	.	.	.	.
CCOc1ccc(NC(=O)CC(Cc2cc(C)cc(C)c2)C(=O)O)cc1 (stereo not given)	.	.	.	.	.	.	/	/	/
COc1ccc(N/C=C\C(=O)c2ccc3c(c2)OCO3)cc1	.	.	.	1.0[inhibitor]	-1.0[inhibitor]	.	.	.	.
CCCOc1ccc(C(=O)NCC(c2cccs2)N(C)C)cc1 (stereo not given)	.	.	.	.	.	.	/	/	/
CC(C)(C)NC(=O)c1ccc(NC(=O)c2ccccc2-c2ccccc2C(=O)O)cc1	.	.	.	.	.	.	/	/	/
O=C(NCc1cccnc1)c1ccc(Cn2cc(C(F)(F)F)ccc2=O)cc1	.	.	.	69[inhibitor]	.	.	.	.	.
O=c1[nH]ncn2cccc12	.	.	.	78.0[inhibitor]	.	.	.	.	.
O=C(CSc1ccccc1)NCCSCc1ccccc1	.	.	.	140	.	.	.	.	.
COc1ccc(-n2c(SCC(=O)O)nc3sc4c(c3c2=O)CCCC4)cc1	.	.	.	.	.	.	/	/	/
COc1cc(-c2nc3n(n2)C(c2ccncc2)C(C(N)=O)=C(C)N3)cc(OC)c1OC (stereo not given)	.	.	.	122	.	.	.	.	.
CC(C)CNC(=O)C1Nc2ccc(C(F)(F)F)cc2C2C=CCC12 (stereo not given)	.	.	.	.	.	.	/	/	/
Cc1cc(C)nc(-n2ncc3c2CC(c2ccccc2)CC3=O)n1 (stereo not given)	.	.	.	.	.	.	/	/	/
Cc1cc(C)cc(NC(=O)COC(=O)CCCC2=NS(=O)(=O)c3ccccc3N2)c1	.	.	.	.	.	.	/	/	/
COc1ccc(C2=NS(=O)(=O)N(C)C(C(=O)N3CCN(C)CC3)=C2)cc1	.	.	.	.	.	.	/	/	/
CC(Sc1nnc(C2CC2)n1C1CC1)C(=O)N(C)Cc1cccc(F)c1 (stereo not given)	.	/	.	/	/	.	/	/	/
COc1cc(COC(=O)c2cnc(C)cn2)c(OC)cc1Br	.	.	.	.	.	.	/	/	/
CC(C)c1ccc2c(c1)CC[C@H]1[C@](C)(CN)CCC[C@]21C	.	/	.	/	/	.	/	/	/
O=C(NCc1ccc(F)cc1)C1Cc2ccccc2CN1C(=O)c1ccco1 (stereo not given)	.	.	.	69[inhibitor]	.	.	.	.	.
C#CCOCCOCCOCCNc1nc(N2CCN(C(=O)[C@H]([C@@H](C)CC)n3cc([C@@H](N)CO)nn3)CC2)nc(N2CCN(C(=O)[C@H]([C@@H](C)CC)n3cc([C@@H](N)CC(C)C)nn3)CC2)n1	.	.	.	.	139.0	.	.	.	.
C#CCOCCOCCOCCNc1nc(N2CCN(C(=O)[C@H](Cc3ccc(O)cc3)n3cc([C@@H](N)C(C)CC)nn3)CC2)nc(N2CCN(C(=O)[C@H](Cc3cc4ccccc4[nH]3)n3cc([C@@H](N)Cc4ccc(O)cc4)nn3)CC2)n1 (stereo not given in full)	/	.	/	.	169.0	/	241.0	125.0	.
Cc1nn(-c2ccccc2)c(C)c1/C=N/NC(=O)c1cccs1	.	.	.	133.0	.	.	.	.	.
CCN1CCN(CCNC(=O)c2ccc(/C=C3/Sc4ccccc4N(Cc4ccccc4C)C3=O)cc2)CC1	.	54	.	.	203	.	.	.	.
SMILES	ABCB6 inh 2	MEKK2mut PB1 HTS	CRFBP-R2 block	MEKK3 PB1 HTS	MEKK2 WT-MEK5	CRFBP-R2 agonist	MEKK2wt confirm	MEKK2mut-MEK5	MEKK3-MEK5 inh
CSc1nc(/C=C2\C=Nc3ccccc32)c(O)n1C	.	.	.	.	.	.	/	/	/
COc1ccc(SC[C@H](CC(C)C)N2CCN(CCc3ccccc3)CCC2=O)cc1	.	.	.	.	137.0	.	.	.	.
COC(=O)Cn1c(=O)c2c(nc3n2CC(C)CN3Cc2ccccc2)n(C)c1=O (stereo not given)	.	.	.	.	.	.	/	/	/
O=C(O)Cc1sc(Nc2ccc(F)cc2)nc1-c1cccs1	.	.	.	.	.	.	/	/	/
CCN(CC)C(=O)c1nc[nH]c1C(=O)N1CCc2ccccc2C1	.	/	.	/	/	.	/	/	/
COc1cc(C)ccc1S(=O)(=O)N1CCCCCC1	.	.	.	.	.	.	/	/	/
COc1ccc(NC(=O)c2nc[nH]c2C(=O)N[C@@H](C)C(=O)OC(C)(C)C)cc1	.	.	.	82[inhibitor]	.	.	.	.	.
CCc1ccc(C(=O)NC(CCSC)C(=O)OC)cc1 (stereo not given)	.	.	.	3.0[inhibitor]	3.0[inhibitor]	.	.	.	.
O=C(O)CC/C(=N/Nc1ccc([N+](=O)[O-])cc1)C(=O)O	.	.	.	75[inhibitor]	.	.	.	.	.
CC(C)n1cnc2c(N(C)c3ccccc3)nc(N(CCN(C)C)Cc3ccccc3)nc21	.	.	.	.	175.0	.	.	.	.
COc1ccc(CCNc2oc(COc3ccccc3)nc2C#N)cc1	.	/	.	/	/	.	/	/	/
CCC(C)(O)c1[nH]c2ccc(C(F)(F)F)cc2c1C (stereo not given)	.	.	.	.	.	.	/	/	/
COc1ccc(NC(=O)CSc2nnc(-c3cccnc3)o2)c(OC)c1	.	/	.	/	/	.	/	/	/
CC(C)C[C@@H](CNCC(=O)[C@H](C)NC(=O)c1[nH]cnc1C(=O)N[C@@H](C)CN)NC(=O)c1nc[nH]c1C(=O)N[C@@H](CC(=O)O)C(=O)O	.	/	.	/	/	.	/	/	/
Cc1sc2ncnc(OCC(=O)N3CC(=O)Nc4ccccc43)c2c1C	.	.	.	42[inhibitor]	46[inhibitor]	.	.	.	.
CCOc1ccccc1NC(=O)C1COc2ccccc2O1 (stereo not given)	.	.	.	.	.	.	/	/	/
CCCC1/C(=N/O)CC(c2ccccc2)NC1c1ccccc1 (stereo not given)	.	.	.	4.0[inhibitor]	7.0[inhibitor]	.	.	.	.
COc1cc([C@@H]2C[C@H]3CN(c4ccccc4)C(=O)[C@]34CCCN24)cc(OC)c1OC	.	.	.	.	.	.	/	/	/
